The source of these data is the supplement of paper PMC7858590.

One assay relates to human monocyte-derived macrophages (polarized). Nature of the assay: cell shape (eccentricity) Z-score vs DMSO control; higher = more elongated, M2-like morphology. To be noted: 5 µM; 24 h; macrophage state: M1-polarized (IFNg + TNFa), cytokines present during treatment. The procedure:
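Primary-screen hits were rescreened on polarized hMDMs with the differentiating cytokines (IL-4 + IL-13 or IFNg + TNFa) kept in the medium during treatment with compound at 5 uM for 24 h. The eccentricity Z-score vs DMSO wells is averaged over experiments.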
As for `COc1ccc([C@H]2CNC(=O)C2)cc1OC1CCCC1`, the “cell shape (Z-score)” value is -2.33.
Turning to `CCCCCCOc1ccccc1C(N)=O`, the “cell shape (Z-score)” value came to 3.38.
Still for that read-out and setting: to `O=C1Cc2c([nH]c3ccc([N+](=O)[O-])cc23)-c2ccccc2N1` belongs 4.68; to `Cc1cc(Nc2nc(N[C@@H](C)c3ncc(F)cn3)ncc2Cl)[nH]n1`, 10.1.
On to `CCOc1cc2ncc(C#N)c(Nc3ccc(OCc4ccccn4)c(Cl)c3)c2cc1NC(=O)/C=C/CN(C)C`, for which the “cell shape (Z-score)” value was found to be 0.0624.
Same read-out and setting: to `NC(=O)Nc1sc(-c2ccc(F)cc2)cc1C(N)=O` belongs 7.48; to `OC[C@H](Cc1ccccc1)Nc1nc(Oc2ccc3c(c2)CCC3)nc2c1ncn2Cc1ccc(-c2ccccc2)cc1`, 7.52; to `C/C=C/c1ccc2c(c1)O[C@@H](CN(C)C(=O)c1ccccc1)[C@@H](C)CN([C@@H](C)CO)S2(=O)=O`, -5.32.
Turning to `O=C(OC1C=C(CO)C2C(OC3OC(CO)C(O)C(O)C3O)OC=CC12O)c1ccc(O)cc1` (stereo not given), the “cell shape (Z-score)” value was 3.32.
In the case of `CNC(=O)c1cc(Oc2ccc(NC(=O)Nc3ccc(Cl)c(C(F)(F)F)c3)c(F)c2)ccn1`, the “cell shape (Z-score)” value worked out at 12.1.
With `CCC1(C)CC(=O)NC1=O` (stereo not given), the “cell shape (Z-score)” value was -7.19.
As for `Cc1cc(N2CCOCC2)cc2[nH]c(-c3c(NC[C@@H](O)c4cccc(Cl)c4)cc[nH]c3=O)nc12`, the “cell shape (Z-score)” value was 2.38.
For the molecule `Cn1c2ccccc2c2c3c(c4c5ccccc5n(CCC#N)c4c21)CNC3=O`, the “cell shape (Z-score)” value was 4.83.
On the same count and under the same terms, to `C=C(c1ccc(C(=O)O)cc1)c1cc2c(cc1C)C(C)(C)CCC2(C)C` belongs 8.49.
Take `COc1ccc(-c2cc(=O)c3c(O)cc(OC)c(OC)c3o2)c(OC)c1`: the “cell shape (Z-score)” value was -4.83.
On the same count and under the same terms, to `CC[C@H]1OC(=O)[C@H](C)[C@@H](O[C@H]2C[C@@](C)(OC)[C@@H](O)[C@H](C)O2)[C@H](C)[C@@H](O[C@@H]2O[C@H](C)C[C@H](N(C)C)[C@H]2O)[C@](C)(O)C[C@@H](C)C(=O)[C@H](C)[C@@H](O)[C@]1(C)O` belongs -5.37; to `O=C(Nc1ccc(OC(F)(F)F)cc1)c1sccc1NCc1ccnc2ccccc12`, 3.81.
Take `O=Nc1c(-c2c(O)[nH]c3cc(Br)ccc23)[nH]c2ccccc12`: the “cell shape (Z-score)” value is -13.2.
On the same count and under the same terms, the figure for `CCC[C@H](N[C@@H](C)C(=O)N1[C@H](C(=O)O)C[C@@H]2CCCC[C@@H]21)C(=O)OCC` is -1.48.
In the case of `O=C(/C=C/c1ccccc1)c1ccc(O)cc1`, the “cell shape (Z-score)” value was 8.35.
Regarding `Cn1c([N+](=O)[O-])cnc1COC(N)=O`, the “cell shape (Z-score)” value was -4.21.
On to `CC[C@@H]1C(=O)N(C)c2cnc(Nc3ccc(C(=O)NC4CCN(C)CC4)cc3OC)nc2N1C1CCCC1`, for which the “cell shape (Z-score)” value is -1.93.
With `N#CC[C@H](C1CCCC1)n1cc(-c2ncnc3[nH]ccc23)cn1`, the “cell shape (Z-score)” value is 1.19.
On the same count and under the same terms, the figure for `CC1(C)CCC(CN2CCN(c3ccc(C(=O)NS(=O)(=O)c4ccc(NCC5CCOCC5)c([N+](=O)[O-])c4)c(Oc4cnc5[nH]ccc5c4)c3)CC2)=C(c2ccc(Cl)cc2)C1` is 4.11; for `C[C@H]1[C@H](NC(=O)/C(=N\OC(C)(C)C(=O)O)c2csc(N)n2)C(=O)N1S(=O)(=O)O` it is 0.443.
The same measure, in the same setting: to `CC1C(=O)C(=O)[C@@H]2O[C@@H]2C1=O` (stereo not given in full) belongs -0.0615; to `C=C1C(=O)O[C@H]2C3=C(C)C[C@H](OC(C)=O)C[C@]3(C)CC[C@@H]12`, -1.91.
On the same count and under the same terms, the figure for `C#C[C@]1(O)CC[C@H]2[C@@H]3CCC4=Cc5oncc5C[C@]4(C)[C@H]3CC[C@@]21C` is -4.38.

The assay is the same for the next values; noted with them: 5 µM; 24 h; macrophage state: M2-polarized (IL-4 + IL-13), cytokines present during treatment.
In the case of `CN(C)c1ccc(C(=C2C=CC(=[N+](C)C)C=C2)c2ccc(N(C)C)cc2)cc1`, the “cell shape (Z-score)” value is -9.83.
Still for that read-out and setting: to `CC(C)c1ccc(Cn2ccc3c4c(N)nc(NC5CC5)nc4ccc32)cc1` belongs -11; to `Cc1oc(=O)oc1CN1CCN(c2cc3c(cc2F)c(=O)c(C(=O)O)c2n3C(C)S2)CC1` (stereo not given), -6.14; to `Cc1ccc(O)c(N=Nc2ccccc2)n1`, -1.32.
On to `COC(=O)Nc1nc2ccc(SC(C)C)cc2[nH]1`, for which the “cell shape (Z-score)” value was 0.135.
Same read-out and setting: the figure for `C[C@@H]1O[C@@H](O[C@@H]2[C@@H](O)[C@H](OC(=O)[C@]34CCC(C)(C)CC3C3=CCC5[C@@]6(C)CC[C@H](OC7OC(CO)C(OC8OCC(O)C(O)C8O)C(O)C7O)C(C)(C)C6CC[C@@]5(C)[C@]3(C)CC4O)O[C@H]2CO)[C@H](O)[C@H](O)[C@H]1O[C@H]1OC[C@](O)(CO)[C@H]1O` (stereo not given in full) is -4.86; for `O=C(CCCc1ccc(-c2ccccc2F)cc1)Nc1ccc(O)cc1` it is -9.79.
